Laboratory results published in PubChem BioAssay.
Calls of active or inactive are those of the source.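 Rule for the calls, unless noted: active = fluorescence slope higher than the sample average by over 3 SD (cut at about -0.22 in these data, passing the limit was not always enough); inactive = the rest.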

How the values were obtained:
[1] = inhibitors of TNFa-induced NFkB p65 translocation, primary screen, imaging, HUVEC, MLSMR starter and 10KST1 sets (AID 438;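 active = inhibition above 20% together with a positive visual image hit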;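 note: compound added about 3h40 before a 20 min TNFalpha stimulation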;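 for inhibition: signal is the nuclear over cytoplasmic p65 intensity ratio per well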); conditions: HUVEC TNFa-induced p65 nuclear translocation; cell count: measured here: nuclei count (cytotoxicity indicator), at 2.08 µM; inhibition: at 2 µM, stronger effect = higher value, 0% TNFa-plus-vehicle, 100% no-TNFa wells
[2] = inhibitors of mutant huntingtin aggregation, primary screen, imaging, exon1htt(103Q)mCFP cells, high-content imaging (AID 483;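 active = visual image review flags a hit and inhibition of aggregation exceeds 20%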;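 note: compound exposure lasted 3 days before fixation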;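 for nuclei count: percent of the per-plate median nuclei count of sample wells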); conditions: exon1htt(103Q)mCFP cell line, aggregate imaging, at 2 µM; inhibition of aggregation: stronger effect = higher value; nuclei count: measured here: cell count, toxicity
[3] = inhibitors of E-selectin induction by TNFa, primary screen, imaging, HUVEC, immunofluorescence, MLSMR starter and 10KST1 sets (AID 487;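 active = visually confirmed hit in the image check and inhibition above 20%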;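 for inhibition: signal is fraction of cell area covered by stained E-selectin grains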;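 for nuclei count: 100% = median nuclei count of all wells on the same plate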); conditions: HUVEC TNFalpha-induced E-selectin immunofluorescence imaging, at 2 µM; inhibition: stronger effect = higher value; nuclei count: measured here: cell number, toxicity
[4] = target: Voltage-gated potassium channel subunit beta-2 (Rattus norvegicus) (UniProt P62483); assay: KvBeta enzyme negative modulators, primary screen, biochemical, NADPH fluorescence (AID 622); conditions: recombinant KvBeta, 4-cyanobenzaldehyde reduction, at 10 µM, stronger effect = higher value;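 note: slope of raw intensity against log time taken from 70 to 1610 s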
Chain of Voltage-gated potassium channel subunit beta-2 (Rattus norvegicus) (P62483 whole entry, looked up): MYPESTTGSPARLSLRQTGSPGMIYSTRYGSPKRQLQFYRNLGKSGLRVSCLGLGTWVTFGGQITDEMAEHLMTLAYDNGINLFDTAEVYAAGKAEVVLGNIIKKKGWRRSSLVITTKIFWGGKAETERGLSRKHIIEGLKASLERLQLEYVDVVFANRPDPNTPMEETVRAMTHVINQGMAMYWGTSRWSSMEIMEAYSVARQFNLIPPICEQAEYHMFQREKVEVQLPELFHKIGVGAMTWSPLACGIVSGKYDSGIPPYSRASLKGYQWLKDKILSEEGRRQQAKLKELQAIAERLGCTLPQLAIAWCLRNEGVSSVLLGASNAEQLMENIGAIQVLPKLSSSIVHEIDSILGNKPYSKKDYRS

[5] = target: Voltage-gated potassium channel subunit beta-2 (Rattus norvegicus) (UniProt P62483); assay: KvBeta positive modulators, primary screen, biochemical, NADPH fluorescence (AID 623;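 active = NADPH fluorescence slope more negative than the mean of all samples by about 3 SD, 99.7% confidence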;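 note: fluorescence intensity change per second fitted from 20 to 320 s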); conditions: Recombinant KvBeta, NADPH fluorescence decrease slope, 10 min; at 10 µM; stronger effect = lower value
[6] = target: Alpha-2C adrenergic receptor (Homo sapiens) (UniProt P18825); assay: modulators of alpha2C/GIRK thallium flux, primary screen, cell-based, HEK293 alpha2C/GIRK1/2 (AID 624;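 active = fluorescence slope after compound addition differing from the mean of all screened samples at 99.7% confidence, in either direction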;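 note: slope of fluorescence ratio to pre-addition baseline per second over 15 to 24 s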); conditions: thallium flux BTC fluorescence, at 10 µM, actives lie on both sides
Chain of Alpha-2C adrenergic receptor (Homo sapiens) (P18825 whole entry, looked up): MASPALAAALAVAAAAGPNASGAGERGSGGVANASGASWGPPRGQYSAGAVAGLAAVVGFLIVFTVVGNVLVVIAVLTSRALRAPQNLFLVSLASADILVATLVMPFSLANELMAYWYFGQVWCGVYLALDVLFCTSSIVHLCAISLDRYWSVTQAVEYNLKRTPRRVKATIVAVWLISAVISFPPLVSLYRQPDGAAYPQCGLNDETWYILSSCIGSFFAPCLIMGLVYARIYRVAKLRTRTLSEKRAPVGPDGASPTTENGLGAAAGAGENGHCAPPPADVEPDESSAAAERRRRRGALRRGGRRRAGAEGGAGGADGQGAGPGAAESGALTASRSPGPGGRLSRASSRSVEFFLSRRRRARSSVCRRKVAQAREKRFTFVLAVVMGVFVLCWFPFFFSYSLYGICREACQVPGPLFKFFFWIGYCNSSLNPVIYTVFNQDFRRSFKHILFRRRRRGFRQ

[7] = inhibitors of Sendai virus-induced IRF3 signaling, primary screen, TLR/RLR signaling modifier project, cell-based, Sendai virus stimulus, luciferase, 10K MLSCN set (AID 602276;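 active = inhibition at or above 50% at 10 µM; inactive = inhibition below 50%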;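 note: firefly luciferase from ISG56 promoter only with Renilla not read in this screen; 0% = Sendai virus plus DMSO and 100% = medium plus DMSO without virus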); conditions: HEK293 RL24 IRF3 luciferase reporter, at 10 µM, stronger effect = higher value
[8] = inhibitors of poly I:C-induced TLR3 signaling, primary screen, cell-based, poly I:C stimulus, luciferase, 10K MLSCN set (AID 602277;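 active = inhibition of the reporter signal at or above 50%; inactive = inhibition below 50%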); conditions: HEK293-TLR3 RL24 IRF3 luciferase reporter, at 10 µM, stronger effect = higher value

SMILES	cell count [1]	inhibition [1]	inhibition of aggregation [2]	nuclei count [2] [%]	inhibition [3]	nuclei count [3] [%]	fluorescence slope [4]	NADPH fluorescence slope [5]	slope [6]	inhibition [7]	inhibition [8]
Cc1nc(SCC(=O)CC(=O)OC(C)C)c(C#N)c(C)c1C	718	-3.5% (inactive)	-22.8% (inactive)	118	34.6% (inactive)	99.8	-0.332 (inactive)	1.6e-05 (inactive)	0.00527 (inactive)	5.7% (inactive)	-3.09% (inactive)
O=C1C2CC=CCC2C(=O)N1c1ccc(Cc2ccncc2)cc1 (stereo not drawn)	591	-2.9% (inactive)	-8.1% (inactive)	107	29.1% (inactive)	95.7	-0.43 (inactive)	5.4e-05 (inactive)	0.00567 (inactive)	-2.68% (inactive)	-12.7% (inactive)
Cc1ccc(O)c(C(CC(=O)N2CCCC2)c2ccccc2)c1 (stereo not drawn)	478	1.6% (inactive)	4.1% (inactive)	103	-33% (inactive)	114	-0.35 (inactive)	-4.7e-05 (inactive)	0.00552 (inactive)	3.98% (inactive)	16.5% (inactive)
CCn1c(C(=O)N2CCC(C(=O)N3CCN(c4ccccn4)CC3)CC2)cc2sccc21	663	-12.8% (inactive)	27.4% (inactive)	105	-79.6% (inactive)	121	-0.578 (inactive)	-4.7e-05 (inactive)	0.00642 (inactive)	-5.71% (inactive)	-29% (inactive)
CCOc1ccccc1OCC(=O)Nc1nnc(COC)s1	437	2.9% (inactive)	-3.9% (inactive)	106	56.9% (inactive)	115	-0.59 (inactive)	-3.4e-05 (inactive)	0.00402 (inactive)	-15.3% (inactive)	-12.6% (inactive)
Cc1cc(C)c(OCC(=O)Nc2ccc3c(c2)OCO3)cc1C	327	-0.7% (inactive)	7.3% (inactive)	101	9.8% (inactive)	103	-0.437 (inactive)	4.6e-05 (inactive)	0.00669 (inactive)	-6.64% (inactive)	-49.1% (inactive)
C(=C\c1ccccc1)/CN1CCN(Cc2ccc3c(c2)OCCO3)CC1	435	0.5% (inactive)	2% (inactive)	104	-26.4% (inactive)	120	-0.442 (inactive)	2e-05 (inactive)	0.00636 (inactive)	14% (inactive)	19.9% (inactive)
CCOC(=O)C1CCN(c2c(NCCN3CCN(c4ccccc4)CC3)c(=O)c2=O)CC1	533	7.8% (inactive)	7.2% (inactive)	96.5	-115% (inactive)	95.9	-0.6 (inactive)	-1.7e-05 (inactive)	0.00543 (inactive)	1.01% (inactive)	28.4% (inactive)
CCOc1ccc(NC(=O)c2ccc3c(c2)N(Cc2ccc(F)cc2)C(=O)CS3=O)cc1 (stereo not drawn)	659	0% (inactive)	-4.8% (inactive)	105	-25.6% (inactive)	113	-0.551 (inactive)	-2.5e-05 (inactive)	0.00664 (inactive)	5.6% (inactive)	-7.02% (inactive)
CCC1(C(=O)OC)NC(c2cccc(F)c2)C2C(=O)N(C)C(=O)C21 (stereo not drawn)	715	-1.8% (inactive)	11.4% (inactive)	101	-167% (inactive)	112	-0.272 (inactive)	-5.7e-05 (inactive)	0.00554 (inactive)	14.4% (inactive)	30.6% (inactive)
COC(=O)c1c(NC(=O)CSc2nnnn2C)sc(C)c1C	446	-0.5% (inactive)	-4.7% (inactive)	95.6	30.9% (inactive)	101	-0.374 (inactive)	-3.1e-05 (inactive)	0.00478 (inactive)	-19% (inactive)	-14.9% (inactive)
O=C(NCC(c1cccnc1)N1CCN(c2ccccc2)CC1)c1ccc2c(c1)OCO2 (stereo not drawn)	362	-1.8% (inactive)	25.6% (inactive)	87.1	29.6% (inactive)	83.3	-0.619 (inactive)	-1.3e-05 (inactive)	0.00563 (inactive)	8.91% (inactive)	16.3% (inactive)
Cn1c(=O)c2c(ncn2CC(=O)OCC(=O)NC2CCCc3ccccc32)n(C)c1=O (stereo not drawn)	392	2.7% (inactive)	23.7% (inactive)	64.6	-85.1% (inactive)	112	-0.616 (inactive)	2.2e-06 (inactive)	0.00842 (inactive)	2.45% (inactive)	22.5% (inactive)
